From publication PMC7862700, “An all-to-all approach to the identification of sequence-specific readers for epigenetic DNA modifications on cytosine” come the findings set out here.

Holding throughout (test): DAPPL (digital affinity profiling via proximity ligation, sequencing); 10 mM Tris-HCl pH 7.5, 50 mM NaCl, 1 mM DTT, 4% glycerol, room temperature, 30 min; GST-TFs on glutathione beads, 16-mer random dsDNA library, 0.1% formaldehyde crosslink after washing; high values mean tight binding
The target in one assay is T1, FLI1 (Homo sapiens, UniProt Q01543 1-452).
T1 sequence: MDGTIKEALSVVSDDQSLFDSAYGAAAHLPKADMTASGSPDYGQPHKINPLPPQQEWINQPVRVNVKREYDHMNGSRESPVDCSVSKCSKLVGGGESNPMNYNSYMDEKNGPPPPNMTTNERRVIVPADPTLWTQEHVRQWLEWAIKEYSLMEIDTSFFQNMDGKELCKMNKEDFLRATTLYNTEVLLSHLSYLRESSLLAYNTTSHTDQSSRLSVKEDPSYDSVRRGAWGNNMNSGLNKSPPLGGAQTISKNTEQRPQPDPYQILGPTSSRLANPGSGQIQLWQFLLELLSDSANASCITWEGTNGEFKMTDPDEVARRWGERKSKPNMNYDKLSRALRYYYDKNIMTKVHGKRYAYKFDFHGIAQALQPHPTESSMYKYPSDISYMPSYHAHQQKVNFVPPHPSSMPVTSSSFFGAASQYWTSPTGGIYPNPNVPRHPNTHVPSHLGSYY
As to conditions: protein: recombinant; tags: N-terminal GST; dsDNA, one strand shown. The method in brief:
(§1)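 Sequencing on an Illumina NextSeq500 followed washing, crosslinking with 0.1% formaldehyde, proximity ligation (BsaI/T4 ligase, 1 h, 37 °C) and PCR amplification of pools that had been incubated for 30 min at room temperature with 200 nmole of a random double-stranded 16-mer DNA library in Tris/NaCl/DTT/glycerol buffer. Each pool held DNA-barcoded human transcription factors, expressed in yeast as GST fusions and captured on glutathione beads, plus a tag-only sample. Binding signal is a hexamer's read frequency for a factor divided by its frequency in the tag-only sample.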

The next assay has as its target T2, ELK1 (Homo sapiens, UniProt P19419 1-428).
T2 sequence: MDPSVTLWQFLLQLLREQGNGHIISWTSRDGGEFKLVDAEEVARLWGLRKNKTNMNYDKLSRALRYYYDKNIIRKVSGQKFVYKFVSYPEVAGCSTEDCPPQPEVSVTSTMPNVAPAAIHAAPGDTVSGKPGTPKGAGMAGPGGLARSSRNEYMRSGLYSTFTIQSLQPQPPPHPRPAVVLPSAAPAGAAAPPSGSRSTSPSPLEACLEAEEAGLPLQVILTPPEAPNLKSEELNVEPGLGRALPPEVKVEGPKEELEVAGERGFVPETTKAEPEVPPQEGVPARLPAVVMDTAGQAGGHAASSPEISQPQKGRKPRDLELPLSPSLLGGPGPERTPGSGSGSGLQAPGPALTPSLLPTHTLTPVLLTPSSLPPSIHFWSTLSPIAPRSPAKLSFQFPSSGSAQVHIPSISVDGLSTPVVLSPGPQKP
As to conditions: protein: recombinant; tags: N-terminal GST; dsDNA, one strand shown. Put shortly:
as §1

The target in the next assay is T3, GABPA (Homo sapiens, UniProt Q06546 1-454).
T3 sequence: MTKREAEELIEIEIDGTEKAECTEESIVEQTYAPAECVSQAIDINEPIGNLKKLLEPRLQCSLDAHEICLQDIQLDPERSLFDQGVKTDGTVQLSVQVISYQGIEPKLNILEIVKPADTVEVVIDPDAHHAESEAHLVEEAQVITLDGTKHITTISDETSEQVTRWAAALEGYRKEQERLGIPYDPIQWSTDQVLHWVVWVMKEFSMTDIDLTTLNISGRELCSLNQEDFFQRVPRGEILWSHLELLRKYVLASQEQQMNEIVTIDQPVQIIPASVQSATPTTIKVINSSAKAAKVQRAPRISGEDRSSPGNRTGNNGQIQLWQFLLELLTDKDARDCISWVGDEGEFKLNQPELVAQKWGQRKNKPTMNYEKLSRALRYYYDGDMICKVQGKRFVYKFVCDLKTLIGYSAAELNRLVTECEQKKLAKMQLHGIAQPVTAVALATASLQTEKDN
To be noted: protein: recombinant; tags: N-terminal GST; dsDNA, one strand shown. Put shortly:
as §1

In a further assay the target is T4, ERG (Homo sapiens, UniProt P11308 1-479).
T4 sequence: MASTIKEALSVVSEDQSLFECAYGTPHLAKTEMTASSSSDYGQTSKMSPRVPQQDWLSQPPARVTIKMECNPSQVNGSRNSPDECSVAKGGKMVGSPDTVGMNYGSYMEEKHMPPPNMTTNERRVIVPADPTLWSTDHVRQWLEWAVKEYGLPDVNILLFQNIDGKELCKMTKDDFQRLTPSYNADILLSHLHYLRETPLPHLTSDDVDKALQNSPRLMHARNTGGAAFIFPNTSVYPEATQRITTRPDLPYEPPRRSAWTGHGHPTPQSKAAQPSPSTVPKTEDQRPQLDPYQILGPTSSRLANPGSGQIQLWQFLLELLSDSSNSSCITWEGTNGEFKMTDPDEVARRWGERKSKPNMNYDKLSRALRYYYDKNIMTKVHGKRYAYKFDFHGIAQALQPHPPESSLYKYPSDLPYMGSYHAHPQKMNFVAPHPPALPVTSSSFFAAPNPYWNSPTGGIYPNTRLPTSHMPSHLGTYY
As to conditions: protein: recombinant; tags: N-terminal GST; dsDNA, one strand shown. Put shortly: as §1

A further assay has as its target ELF1 (Homo sapiens, UniProt P32519 1-619). As to conditions: protein: recombinant; tags: N-terminal GST; dsDNA, one strand shown. Put shortly: as §1
In another assay the target is T5, EHF (Homo sapiens, UniProt Q9NZC4 1-300).
T5 sequence: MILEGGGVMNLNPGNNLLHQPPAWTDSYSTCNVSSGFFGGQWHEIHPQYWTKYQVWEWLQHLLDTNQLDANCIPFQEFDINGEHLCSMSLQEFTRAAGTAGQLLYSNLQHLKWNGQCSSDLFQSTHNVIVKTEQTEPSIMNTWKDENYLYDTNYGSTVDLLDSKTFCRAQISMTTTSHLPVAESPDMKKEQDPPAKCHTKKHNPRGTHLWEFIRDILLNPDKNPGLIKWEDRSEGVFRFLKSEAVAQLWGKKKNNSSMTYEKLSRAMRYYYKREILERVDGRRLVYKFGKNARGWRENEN
As to conditions: protein: recombinant; tags: N-terminal GST; dsDNA, one strand shown. The method in brief:
as §1

Another assay deals with SPI1 (Homo sapiens, UniProt P17947 1-270). As to conditions: protein: recombinant; tags: N-terminal GST; dsDNA, one strand shown. The method in brief: as §1
The target in another assay is SPIB (Homo sapiens, UniProt Q01892 1-262). As to conditions: protein: recombinant; tags: N-terminal GST; dsDNA, one strand shown. The method in brief:
as §1

The next assay concerns the target T6, ELK3 (Homo sapiens, UniProt P41970 1-407).
T6 sequence: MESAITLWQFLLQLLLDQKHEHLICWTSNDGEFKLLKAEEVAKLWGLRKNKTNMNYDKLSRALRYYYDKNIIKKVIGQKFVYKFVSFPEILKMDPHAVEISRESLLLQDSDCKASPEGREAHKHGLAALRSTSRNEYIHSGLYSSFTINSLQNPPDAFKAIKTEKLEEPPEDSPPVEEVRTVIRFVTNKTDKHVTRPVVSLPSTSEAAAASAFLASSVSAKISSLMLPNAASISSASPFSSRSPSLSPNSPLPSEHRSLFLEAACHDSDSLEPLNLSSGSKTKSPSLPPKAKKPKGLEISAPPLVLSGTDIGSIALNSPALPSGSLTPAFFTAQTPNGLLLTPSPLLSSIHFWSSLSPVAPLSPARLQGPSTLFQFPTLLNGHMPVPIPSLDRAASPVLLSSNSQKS
As to conditions: protein: recombinant; tags: N-terminal GST; dsDNA, one strand shown. Put shortly:
as §1

The next assay addresses T7, FEV (Homo sapiens, UniProt Q99581 1-238).
T7 sequence: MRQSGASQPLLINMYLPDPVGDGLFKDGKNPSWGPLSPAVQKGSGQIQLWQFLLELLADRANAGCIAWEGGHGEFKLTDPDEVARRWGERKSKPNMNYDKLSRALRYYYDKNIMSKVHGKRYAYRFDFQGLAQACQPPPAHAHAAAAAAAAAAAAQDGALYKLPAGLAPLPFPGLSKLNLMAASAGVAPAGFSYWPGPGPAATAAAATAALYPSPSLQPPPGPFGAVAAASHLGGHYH
To be noted: protein: recombinant; tags: N-terminal GST; dsDNA, one strand shown. Put shortly: as §1

For another assay, the target named is ETV5 (Homo sapiens, UniProt P41161 1-510). To be noted: protein: recombinant; tags: N-terminal GST; dsDNA, one strand shown. Put shortly:
as §1

The next assay has as its target HSF1 (Homo sapiens, UniProt Q00613 1-529). As to conditions: protein: recombinant; tags: N-terminal GST; chain copies: 3; dsDNA, one strand shown. The method in brief:
as §1

A further assay deals with T8, SPIC (Homo sapiens, UniProt Q8N5J4 1-248).
T8 sequence: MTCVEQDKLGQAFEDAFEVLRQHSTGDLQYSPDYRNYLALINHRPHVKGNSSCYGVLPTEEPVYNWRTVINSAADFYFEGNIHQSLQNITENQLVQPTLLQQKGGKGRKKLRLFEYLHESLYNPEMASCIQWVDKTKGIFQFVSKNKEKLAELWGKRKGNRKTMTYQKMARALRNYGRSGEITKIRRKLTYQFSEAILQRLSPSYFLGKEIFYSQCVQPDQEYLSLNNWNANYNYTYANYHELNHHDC
As to conditions: protein: recombinant; tags: N-terminal GST; dsDNA, one strand shown. The method in brief: as §1

The next assay concerns the target ELF4 (Homo sapiens, UniProt Q99607 1-663). To be noted: protein: recombinant; tags: N-terminal GST; dsDNA, one strand shown. The method in brief:
as §1

Another assay addresses T9, ELK4 (Homo sapiens, UniProt P28324-2 1-405).
T9 sequence: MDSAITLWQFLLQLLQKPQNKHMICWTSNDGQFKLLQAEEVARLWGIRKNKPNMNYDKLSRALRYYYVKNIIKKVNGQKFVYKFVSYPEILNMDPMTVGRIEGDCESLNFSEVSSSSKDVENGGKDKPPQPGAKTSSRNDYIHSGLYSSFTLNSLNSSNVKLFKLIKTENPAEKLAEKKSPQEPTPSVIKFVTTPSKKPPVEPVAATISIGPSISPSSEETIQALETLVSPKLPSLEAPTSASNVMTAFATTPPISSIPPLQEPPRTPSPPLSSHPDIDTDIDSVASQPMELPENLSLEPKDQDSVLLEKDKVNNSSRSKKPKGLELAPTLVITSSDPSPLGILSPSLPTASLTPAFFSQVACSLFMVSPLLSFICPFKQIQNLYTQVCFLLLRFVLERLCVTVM
To be noted: protein: recombinant; tags: N-terminal GST; dsDNA, one strand shown. The method in brief:
as §1

Another assay concerns the target T10, ETV2 (Homo sapiens, UniProt O00321 1-342).
T10 sequence: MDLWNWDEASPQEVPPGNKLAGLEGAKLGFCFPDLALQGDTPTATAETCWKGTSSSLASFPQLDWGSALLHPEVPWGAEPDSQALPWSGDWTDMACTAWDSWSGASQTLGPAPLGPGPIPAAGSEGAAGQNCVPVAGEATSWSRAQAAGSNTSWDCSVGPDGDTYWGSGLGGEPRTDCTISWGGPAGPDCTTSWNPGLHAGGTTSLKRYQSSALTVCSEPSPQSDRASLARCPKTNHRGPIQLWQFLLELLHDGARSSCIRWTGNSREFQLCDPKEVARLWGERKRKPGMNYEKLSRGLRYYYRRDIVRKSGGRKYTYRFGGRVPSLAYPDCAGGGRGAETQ
To be noted: protein: recombinant; tags: N-terminal GST; dsDNA, one strand shown. Put shortly: as §1

A further assay concerns the target T11, ELF3 (Homo sapiens, UniProt P78545 1-371).
T11 sequence: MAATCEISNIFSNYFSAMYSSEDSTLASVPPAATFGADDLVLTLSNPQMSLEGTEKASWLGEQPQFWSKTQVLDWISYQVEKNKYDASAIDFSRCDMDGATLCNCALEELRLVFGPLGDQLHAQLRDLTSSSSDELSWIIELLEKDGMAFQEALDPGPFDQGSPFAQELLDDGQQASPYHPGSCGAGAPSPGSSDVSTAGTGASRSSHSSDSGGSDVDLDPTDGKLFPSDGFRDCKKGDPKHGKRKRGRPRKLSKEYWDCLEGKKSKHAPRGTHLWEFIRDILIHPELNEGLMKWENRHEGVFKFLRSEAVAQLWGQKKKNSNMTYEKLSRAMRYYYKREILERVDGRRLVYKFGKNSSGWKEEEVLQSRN
As to conditions: protein: recombinant; tags: N-terminal GST; dsDNA, one strand shown. Put shortly:
as §1

The next assay concerns the target ETV1 (Homo sapiens, UniProt P50549 1-477). To be noted: protein: recombinant; tags: N-terminal GST; dsDNA, one strand shown. Put shortly: as §1

Chain of ELF4 (Q99607 whole entry): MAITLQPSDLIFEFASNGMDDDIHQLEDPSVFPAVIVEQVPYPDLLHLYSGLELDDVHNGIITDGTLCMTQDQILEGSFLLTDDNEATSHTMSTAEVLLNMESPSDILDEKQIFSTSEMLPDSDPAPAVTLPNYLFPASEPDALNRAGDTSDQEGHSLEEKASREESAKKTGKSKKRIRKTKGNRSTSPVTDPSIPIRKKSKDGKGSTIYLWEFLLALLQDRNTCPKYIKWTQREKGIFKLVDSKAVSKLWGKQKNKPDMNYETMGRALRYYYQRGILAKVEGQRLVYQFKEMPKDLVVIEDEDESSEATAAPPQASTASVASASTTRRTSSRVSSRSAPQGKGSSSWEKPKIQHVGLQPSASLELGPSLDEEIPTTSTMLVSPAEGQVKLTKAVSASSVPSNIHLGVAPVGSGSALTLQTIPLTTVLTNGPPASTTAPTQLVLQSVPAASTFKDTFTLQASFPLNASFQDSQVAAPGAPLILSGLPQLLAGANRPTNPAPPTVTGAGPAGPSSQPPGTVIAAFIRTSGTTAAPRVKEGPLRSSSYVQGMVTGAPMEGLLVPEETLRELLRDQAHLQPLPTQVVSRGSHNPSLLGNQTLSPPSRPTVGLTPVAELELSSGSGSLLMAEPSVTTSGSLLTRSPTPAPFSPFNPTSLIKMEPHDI
Chain of HSF1 (Q00613 whole entry): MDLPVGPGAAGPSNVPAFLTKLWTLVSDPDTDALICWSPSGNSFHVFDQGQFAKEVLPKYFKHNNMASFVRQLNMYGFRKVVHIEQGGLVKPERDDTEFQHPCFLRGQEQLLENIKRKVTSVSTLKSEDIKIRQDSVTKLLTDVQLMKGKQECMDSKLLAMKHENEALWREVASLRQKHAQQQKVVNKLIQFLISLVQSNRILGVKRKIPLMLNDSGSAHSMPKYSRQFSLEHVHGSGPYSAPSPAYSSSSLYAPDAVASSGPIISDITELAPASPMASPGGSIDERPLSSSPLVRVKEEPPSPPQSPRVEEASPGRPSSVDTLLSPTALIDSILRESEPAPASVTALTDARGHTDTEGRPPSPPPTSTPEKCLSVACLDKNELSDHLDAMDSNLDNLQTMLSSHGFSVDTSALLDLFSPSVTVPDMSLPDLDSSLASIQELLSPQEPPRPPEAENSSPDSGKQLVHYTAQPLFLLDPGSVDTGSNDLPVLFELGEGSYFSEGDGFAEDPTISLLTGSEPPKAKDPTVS
Chain of ETV1 (P50549 whole entry): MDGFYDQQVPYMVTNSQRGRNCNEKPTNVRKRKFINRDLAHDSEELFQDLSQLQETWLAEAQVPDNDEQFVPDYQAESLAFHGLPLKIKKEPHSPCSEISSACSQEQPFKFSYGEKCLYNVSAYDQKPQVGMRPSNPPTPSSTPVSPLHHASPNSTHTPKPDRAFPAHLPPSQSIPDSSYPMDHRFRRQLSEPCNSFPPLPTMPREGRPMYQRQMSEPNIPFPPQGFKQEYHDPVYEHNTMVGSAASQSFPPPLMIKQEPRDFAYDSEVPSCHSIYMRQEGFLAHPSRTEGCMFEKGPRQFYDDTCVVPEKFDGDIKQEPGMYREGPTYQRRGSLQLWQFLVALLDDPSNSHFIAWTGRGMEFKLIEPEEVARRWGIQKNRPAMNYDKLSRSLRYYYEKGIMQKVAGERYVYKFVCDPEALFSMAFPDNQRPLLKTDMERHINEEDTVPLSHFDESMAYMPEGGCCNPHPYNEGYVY
Chain of ETV5 (P41161 whole entry): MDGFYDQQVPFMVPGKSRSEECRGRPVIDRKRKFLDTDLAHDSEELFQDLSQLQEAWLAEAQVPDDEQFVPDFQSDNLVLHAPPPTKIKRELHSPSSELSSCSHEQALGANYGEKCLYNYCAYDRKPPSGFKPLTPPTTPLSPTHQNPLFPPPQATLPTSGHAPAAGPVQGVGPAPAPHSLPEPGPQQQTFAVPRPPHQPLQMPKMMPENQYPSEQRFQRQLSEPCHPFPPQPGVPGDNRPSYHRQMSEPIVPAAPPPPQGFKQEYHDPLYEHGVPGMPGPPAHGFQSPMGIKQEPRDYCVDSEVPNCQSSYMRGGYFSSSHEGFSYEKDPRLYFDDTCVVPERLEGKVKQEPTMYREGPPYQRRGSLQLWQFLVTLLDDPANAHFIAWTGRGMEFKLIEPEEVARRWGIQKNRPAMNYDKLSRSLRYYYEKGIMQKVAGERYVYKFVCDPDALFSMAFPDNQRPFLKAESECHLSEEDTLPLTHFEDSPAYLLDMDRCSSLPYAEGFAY
Chain of ELF1 (P32519 whole entry): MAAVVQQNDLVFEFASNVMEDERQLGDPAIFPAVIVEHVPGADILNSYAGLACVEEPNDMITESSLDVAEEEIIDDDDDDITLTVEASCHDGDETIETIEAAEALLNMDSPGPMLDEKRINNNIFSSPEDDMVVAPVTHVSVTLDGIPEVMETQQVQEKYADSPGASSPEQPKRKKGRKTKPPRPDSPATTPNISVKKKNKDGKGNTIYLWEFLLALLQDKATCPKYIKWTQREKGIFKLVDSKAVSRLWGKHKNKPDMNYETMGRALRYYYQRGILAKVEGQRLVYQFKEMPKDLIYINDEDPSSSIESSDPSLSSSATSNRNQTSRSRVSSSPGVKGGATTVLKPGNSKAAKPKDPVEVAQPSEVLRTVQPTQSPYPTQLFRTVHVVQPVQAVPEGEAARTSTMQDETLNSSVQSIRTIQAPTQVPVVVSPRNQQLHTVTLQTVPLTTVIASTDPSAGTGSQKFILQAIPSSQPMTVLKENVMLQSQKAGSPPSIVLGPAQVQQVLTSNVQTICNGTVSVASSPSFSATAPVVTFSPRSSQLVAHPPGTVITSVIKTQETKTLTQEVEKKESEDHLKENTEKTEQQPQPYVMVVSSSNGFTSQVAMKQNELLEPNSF
Chain of SPIB (Q01892 whole entry): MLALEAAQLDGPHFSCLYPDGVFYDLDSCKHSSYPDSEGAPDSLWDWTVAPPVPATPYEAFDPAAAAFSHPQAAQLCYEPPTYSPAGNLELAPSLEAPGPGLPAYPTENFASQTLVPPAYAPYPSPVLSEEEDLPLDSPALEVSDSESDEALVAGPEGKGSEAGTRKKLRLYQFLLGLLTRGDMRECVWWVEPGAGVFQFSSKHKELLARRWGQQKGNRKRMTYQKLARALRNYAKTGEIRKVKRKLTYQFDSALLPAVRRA

Take ATGTAC: the binding signal in the assay with FLI1 was 1.31 fold enrichment (6-mer frequency, TF over GST control); with ELK1 it was 1.31 fold enrichment (6-mer frequency, TF over GST control); with GABPA it was 1.19 fold enrichment (6-mer frequency, TF over GST control); in the assay with ERG, 1.11 fold enrichment (6-mer frequency, TF over GST control); in the assay with ELF1, 1.27 fold enrichment (6-mer frequency, TF over GST control); with EHF, 1.25 fold enrichment (6-mer frequency, TF over GST control). Also, the binding signal with SPI1 is 1.23 fold enrichment (6-mer frequency, TF over GST control); with SPIB, 1.27 fold enrichment (6-mer frequency, TF over GST control); with ELK3, 1.26 fold enrichment (6-mer frequency, TF over GST control); with FEV it was 1.3 fold enrichment (6-mer frequency, TF over GST control); in the assay with ETV5, 1.23 fold enrichment (6-mer frequency, TF over GST control); with HSF1, 1.16 fold enrichment (6-mer frequency, TF over GST control). In addition, the binding signal in the assay with SPIC was 1.31 fold enrichment (6-mer frequency, TF over GST control); in the assay with ELF4, 1.31 fold enrichment (6-mer frequency, TF over GST control); with ELK4, 1.37 fold enrichment (6-mer frequency, TF over GST control); with ETV2 it was 1.39 fold enrichment (6-mer frequency, TF over GST control); with ELF3, 1.3 fold enrichment (6-mer frequency, TF over GST control); with ETV1 it was 1.35 fold enrichment (6-mer frequency, TF over GST control).
